Experimental findings from PubChem BioAssay (NCATS) are described below.

SMILES strings stand for the structures. Results filed as inconclusive are left out. The source made the active and inactive calls. Unless noted, calls come from the whole dose curve.

Assay [1] can be described thus: Cytotoxicity counterscreen for inhibitors of SARS-CoV-2 cell entry (AID 1645845). Note: nearly all actives have a fitted effect of over 50% in size. As to conditions: outcome: dose series up to 57.1 µM unless noted. A digest of the protocol:
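Counterscreen run in the same HEK293-ACE2 line as the pseudotyped-particle entry assay, without particles. Viability after 48 h at 37 C was read as ATP luminescence, scaled between cell-containing and cell-free wells.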
Background: A counterscreen serves to expose hits that act by an unwanted route or on another target.

Assay [2] is described as follows: Primary qHTS to identify inhibitors of SARS-CoV-2 cell entry (AID 1645846). Note: nearly all actives have a fitted effect of over 45% in size. As to conditions: SARS-CoV-2 pseudovirus cell entry assay, luminescence; activity change, negative = inhibition: at 57.1 µM (top of the series) unless noted. In a few lines:
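Entry measured by luciferase signal 48 h after adding SARS-CoV-2-S pseudotyped MLV particles to HEK293-ACE2 cells preincubated 1 h with compounds. Normalisation: bald particles and spike particles.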
(In qHTS, concentration-response curves come from the screen itself.)

A short description of assay [3]: VSVG counterscreen qHTS to identify inhibitors of SARS-CoV-2 cell entry (AID 1645847). Note: potency is the fitted concentration of half-maximal effect; nearly all actives have a fitted effect of over 65% in size. A digest of the protocol:
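Luminescence read after 48 h infection at 37 C with VSV-G-pseudotyped MLV particles, following 1 h compound exposure of Expi293F cells stably expressing human ACE2; scaled between bald particle and VSV-G particle wells.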

In assay [4] the target is Alpha-galactosidase (Coffea arabica) (UniProt Q42656). The assay is described as follows: Counterscreen for Glucocerebrosidase Inhibitors: qHTS Assay for Coffee Bean alpha-Galactosidase at pH 4.5 (AID 957; active = well fitted curve in the direction sought with a large enough effect; an effect the other way counts as inactive or inconclusive;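 note: plate controls were enzyme alone for no effect and no enzyme for full effect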). A digest of the protocol: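 Quantitative HTS of compounds (0.7 nM to 77 uM) against coffee bean alpha-galactosidase at pH 4.5, measuring 4-methylumbelliferone fluorescence released from 80 uM substrate.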
Sequence of Alpha-galactosidase (Coffea arabica) (Q42656 whole entry, looked up): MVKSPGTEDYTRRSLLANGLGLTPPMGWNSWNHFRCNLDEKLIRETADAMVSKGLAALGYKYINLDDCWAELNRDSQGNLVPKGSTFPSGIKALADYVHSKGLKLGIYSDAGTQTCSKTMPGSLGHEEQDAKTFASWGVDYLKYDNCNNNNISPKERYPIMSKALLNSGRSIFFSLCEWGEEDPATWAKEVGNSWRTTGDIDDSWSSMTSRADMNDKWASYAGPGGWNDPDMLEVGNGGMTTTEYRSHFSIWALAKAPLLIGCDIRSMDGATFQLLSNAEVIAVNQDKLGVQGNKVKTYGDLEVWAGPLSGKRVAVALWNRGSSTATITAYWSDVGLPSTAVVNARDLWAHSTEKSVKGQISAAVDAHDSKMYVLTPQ

For assay [5] the target is unchanged. Put plainly: Counterscreen for Glucocerebrosidase Inhibitors: qHTS Assay for Coffee Bean alpha-Galactosidase at pH 5.9 (AID 998; active = well fitted curve in the direction sought with a large enough effect; an effect the other way counts as inactive or inconclusive;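 note: plate controls were uninhibited enzyme for no effect and no-enzyme basal signal for full effect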). In a few lines: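 Enzyme 2 nM + cpd (0.7 nM–77 uM titration) + 4-MU-alpha-Gal 80 uM, pH 5.9 citrate/Tween-20, RT 20 min, NaOH/glycine stop pH 10, fluor 365/440. Normalized to no-enzyme and full-activity controls; Hill-fit AC50.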

Assay [6] is described as follows: Validation screen for inhibitors of Lassa infection (AID 463096). Note: % is set by controls: 0 for no effect and ±100 for the full control effect.
The target of assay [7] is Bile acid receptor (Homo sapiens) (UniProt Q96RI1). Put plainly: qHTS assay for small molecule agonists of farnesoid X receptor signaling (AID 588527).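 Note: 0% = vehicle basal and 100% = reference agonist.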 As to conditions: HEK293T FXR-UAS-bla, beta-lactamase ratio, 16 h; stronger effect = higher value. In a few lines: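 Agonist-mode beta-lactamase reporter in GeneBLAzer FXR-UAS-bla HEK293T cells, titration up to 92 uM, 16 h exposure at 37 C, CCF4 fluorescence. Response scaled to DMSO (0%) and 100 uM chenodeoxycholic acid (100%), then Hill-fitted for EC50 and efficacy.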
Sequence of Bile acid receptor (Homo sapiens) (Q96RI1 whole entry, looked up): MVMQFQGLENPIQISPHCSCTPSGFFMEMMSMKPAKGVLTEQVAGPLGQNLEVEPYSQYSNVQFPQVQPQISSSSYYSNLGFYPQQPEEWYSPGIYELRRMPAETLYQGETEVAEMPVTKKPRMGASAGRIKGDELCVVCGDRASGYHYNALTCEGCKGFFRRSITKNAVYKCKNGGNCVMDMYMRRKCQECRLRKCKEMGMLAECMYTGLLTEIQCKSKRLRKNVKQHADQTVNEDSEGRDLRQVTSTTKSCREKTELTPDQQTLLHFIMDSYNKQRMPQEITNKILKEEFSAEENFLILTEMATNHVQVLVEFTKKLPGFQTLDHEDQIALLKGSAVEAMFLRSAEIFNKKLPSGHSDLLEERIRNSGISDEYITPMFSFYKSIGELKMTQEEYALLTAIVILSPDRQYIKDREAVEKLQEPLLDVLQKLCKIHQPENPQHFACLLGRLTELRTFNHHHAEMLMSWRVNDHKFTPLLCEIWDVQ

Assay [8] addresses Nuclear receptor subfamily 1 group I member 3 (Homo sapiens) (UniProt Q14994). The assay is described as follows: Primary qHTS for antagonist of constitutive androstane receptor (CAR) against the NCATS DSHEA and TCM libraries (AID 1794836; active = well fitted curve in the direction sought with a large enough effect; an effect the other way counts as inactive or inconclusive;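 note: HepG2 cells stably expressing hCAR with CYP2B6 luciferase reporter stimulated by CITCO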). In a few lines:
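HepG2-CYP2B6-hCAR cells, attached 5 h, given compounds plus CITCO agonist […], incubated 24 h at 37 C. Luciferase luminescence read, multiplexed with CellTiter-Fluor viability (Ex/Em 405/540 nm).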

Sequence of Nuclear receptor subfamily 1 group I member 3 (Homo sapiens) (Q14994 whole entry, looked up): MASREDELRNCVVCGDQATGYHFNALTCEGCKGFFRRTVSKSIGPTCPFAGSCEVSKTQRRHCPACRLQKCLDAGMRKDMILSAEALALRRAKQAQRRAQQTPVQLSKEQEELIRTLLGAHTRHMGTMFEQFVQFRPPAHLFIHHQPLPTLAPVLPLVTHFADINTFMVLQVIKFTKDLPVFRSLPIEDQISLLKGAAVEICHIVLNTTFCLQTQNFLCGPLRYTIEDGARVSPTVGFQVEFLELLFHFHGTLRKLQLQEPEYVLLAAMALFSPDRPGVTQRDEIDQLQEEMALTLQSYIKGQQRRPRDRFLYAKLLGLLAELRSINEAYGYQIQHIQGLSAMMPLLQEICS

Turning to `CCOC(=N)c1nc2ccc3ncnc(Nc4cc(F)c(F)cc4Cl)c3c2s1`, in assay [1], the Potency entry is “inactive”. Moreover, in assay [2], the activity change, negative = inhibition was -20.9%.

Regarding `CO[C@H]1/C=C/O[C@@]2(C)Oc3c(C)c(O)c4c(O)c(c(/C=N/N5CCN(C)CC5)c(O)c4c3C2=O)NC(=O)/C(C)=C\C=C\[C@H](C)[C@H](O)[C@@H](C)[C@@H](O)[C@@H](C)[C@H](OC(C)=O)[C@@H]1C`, the activity change, negative = inhibition in assay [2] is -0.679%.

Regarding `O=S(=O)(NCCNC/C=C/c1ccc(Br)cc1)c1cccc2cnccc12`, the Potency result in assay [1] was “inactive”. In assay [2], the activity change, negative = inhibition is -22.5%.

For `CC(C)OC(=O)[C@H](C)N[P@](=O)(OC[C@H]1O[C@@H](n2ccc(=O)[nH]c2=O)[C@](C)(F)[C@@H]1O)Oc1ccccc1`, in assay [1], the Potency entry was “inactive”. In assay [2], the activity change, negative = inhibition was -40%. Besides, the Potency in assay [3] was 30400 nM (active).

Regarding `CON(C)C(=O)N1N=C(c2cc(F)ccc2F)S[C@@]1(CCCN)c1ccccc1`, in assay [1], the Potency entry was “inactive”. Besides, in assay [2], the activity change, negative = inhibition was -86.6%. In addition, the Potency in assay [3] is 24.1 nM (active).

With `Cc1ccccc1-n1nc(-c2c(-c3ccc(F)cc3)nn3c2NC[C@@H](CO)C3)ccc1=O`, the Potency result in assay [1] is “inactive”. Moreover, in assay [2], the activity change, negative = inhibition was -24.3%.

For the molecule `CONC(=O)c1ccccc1Nc1cc(Nc2cc(C)nn2C(C)C)ncc1Cl`, the Potency result in assay [1] was “inactive”. The activity change, negative = inhibition in assay [2] was -10.2%.

Consider `Clc1cccc(-c2ccc(-c3nnc(CCCc4ccc5cccnc5n4)o3)cc2)c1`, for which the Potency result in assay [1] and in assay [2] was “inactive” each time.

On to `CCC(=O)OCC(=O)C1(OC(=O)CC)C(C)CC2C3CCC4=CC(=O)C=CC4(C)C3(F)C(O)CC21C` (stereo not drawn), for which the Potency result in assay [1] is “inactive”. In addition, the activity change, negative = inhibition in assay [2] is -47%. Besides, in assay [3], the Potency is 1920 nM (active).

In the case of `CC(C)(CNC(=O)c1cccc(-c2noc(C(F)(F)F)n2)c1)c1coc(-c2ccccc2)n1`, the Potency entry in assay [1] was “inactive”. Moreover, the activity change, negative = inhibition in assay [2] is -6.95%.

As for `CN(CCOc1ccc(C[C@H](Nc2ccccc2C(=O)c2ccccc2)C(=O)O)cc1)c1ccccn1`, the call in assay [4] and in assay [5] was inactive. The Potency entry in assay [6] and in assay [1] was “inactive” in each case. Moreover, in assay [7], the activation is -7.09% (inactive).

For `COc1cc2ncnc(Nc3cccc(Cl)c3F)c2cc1OC(=O)N1CCN(C)C[C@H]1C`, in assay [1], the Potency result was “inactive”. Besides, in assay [2], the activity change, negative = inhibition was -27.8%.

Take `Cc1c(-c2cnccn2)ssc1=S`: the Potency entry in assay [1] was “inactive”. In addition, the activity change, negative = inhibition in assay [2] came to 3.56%.

`Clc1ccc(-c2nc3sccn3c2/C=N/OCc2ccc(Cl)c(Cl)c2)cc1`: the activation in assay [7] is 14.7% (inactive). Further, the Potency entry in assay [1] was “inactive”. Moreover, the activity change, negative = inhibition in assay [2] is -8.8%.

With `Cc1nnc(C(C)C)n1C1CC2CCC(C1)N2CCC(NC(=O)C1CCC(F)(F)CC1)c1ccccc1` (stereo not drawn), the Potency entry in assay [1] was “inactive”. For the same molecule, the activity change, negative = inhibition in assay [2] was -24.8%.

As for `CC1=C(/C=C/C(C)=C/C=C/C(C)=C/C=C/C=C(C)/C=C/C=C(C)/C=C/C2=C(C)CCCC2(C)C)C(C)(C)CCC1`, the Potency entry in assay [1] and in assay [8] was “inactive” in each case. Besides, the activity change, negative = inhibition in assay [2] is -16.6%.

On to `CC1(N)CCN(c2cnc(-c3cccc(Cl)c3Cl)c(N)n2)CC1`, for which the activity change, negative = inhibition in assay [2] was -2.57% [at 27.1 µM].

Regarding `C[C@H]1CC2[C@@H]3CCC4=CC(=O)C=C[C@]4(C)[C@@]3(F)[C@@H](O)C[C@]2(C)[C@@]1(O)C(=O)CO` (stereo partly drawn), the Potency result in assay [6], in assay [1] and in assay [2] was “inactive” each time.

For the molecule `CC(C)=CCC/C(C)=C/CC/C(C)=C/CSc1ccccc1C(=O)O`, the molecule was classed as inactive in assay [4] and in assay [5]. In addition, the Potency result in assay [6] and in assay [1] was “inactive” throughout. Moreover, the activity change, negative = inhibition in assay [2] was -15.6%.
